HT1080NT lethal: qHTS for induction of synthetic lethality in tumor cells producing 2HG: qHTS for the HT-1080-NT fibrosarcoma cell line | AID 686970, 2013 | 360,000 compounds, 1.6% hits | Potency, µM (doses to about 46.1 µM), hits mostly cytotoxic | HT-1080-NT fibrosarcoma viability, CellTiter-Glo ATP luminescence, 48 h;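 note: NT is the 2HG producing partner of a matched IDH1 knockdown line; nearly all actives have a fitted effect of over 55% in size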
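HT-1080-NT; 750 cells/well; 5% FBS RPMI; 48 h compound, 37 degrees C; CellTiter-Glo luminescence; curve fitting and curve-class assignment.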
HT1080 IDH1KD tx: qHTS for induction of synthetic lethality in tumor cells producing 2HG: qHTS for the HT-1080-IDH1KD cell line; HT-1080 IDH1 knockdown viability, ATP luminescence, 48 h; Potency, µM (highest dose often 46.1 µM), actives largely listed as cytotoxic; 360,000 compounds, 2% hits; AID 686971, 2013
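Cytotoxicity counter-line: IDH1KD HT-1080, 48 h, CellTiter-Glo. Curves classed by r2, magnitude and activity.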
DT40 TDP1 no CPT: qHTS for Inhibitors of human tyrosyl-DNA phosphodiesterase 1 (TDP1): qHTS in cells in absence of CPT | DT40 Tdp1-/- hTDP1 cells, no CPT, ATP luminescence, 48 h | Potency, µM (top dose mostly 46.2 µM), usual class: inhibitors | 420,000 compounds, 15% hits; note: nearly all actives have a fitted effect of over 55% in size
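Stably hTDP1-transfected Tdp1-null chicken DT40 cells were treated with library compounds minus camptothecin and grown for at least 48 hr at 37 °C, after which cellular ATP was quantified by luminescence.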
DT40 TDP1 CPT: qHTS for Inhibitors of human tyrosyl-DNA phosphodiesterase 1 (TDP1): qHTS in cells in presence of CPT. 420,000 compounds, 12% hits. AID 686979, 2013. Potency, µM (highest dose often 46.2 µM), actives largely listed as inhibitors. chicken DT40 Tdp1-/-;hTDP1 cells + 20 nM CPT, ATP luminescence, 48 h; note: nearly all actives have a fitted effect of over 55% in size
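Chicken DT40 Tdp1-/- cells stably complemented with human TDP1 were seeded at 400 cells/well in medium containing 20 nM camptothecin, exposed to pin-transferred compounds, and grown at 37 °C for at least 48 hr. Viability was read as ATP luminescence.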
12-LOX inh: Primary qHTS assay for inhibitors of human arachidonate 12S-lipoxygenase (ALOX12): Round 2; Polyunsaturated fatty acid lipoxygenase ALOX12 (Homo sapiens), P18054; purified 12hLO, xylenol orange hydroperoxide absorbance; Potency, µM (highest dose often 108 µM), actives largely listed as inhibitors; 580,000 compounds, 1.1% hits
Target sequence (P18054 whole entry, looked up): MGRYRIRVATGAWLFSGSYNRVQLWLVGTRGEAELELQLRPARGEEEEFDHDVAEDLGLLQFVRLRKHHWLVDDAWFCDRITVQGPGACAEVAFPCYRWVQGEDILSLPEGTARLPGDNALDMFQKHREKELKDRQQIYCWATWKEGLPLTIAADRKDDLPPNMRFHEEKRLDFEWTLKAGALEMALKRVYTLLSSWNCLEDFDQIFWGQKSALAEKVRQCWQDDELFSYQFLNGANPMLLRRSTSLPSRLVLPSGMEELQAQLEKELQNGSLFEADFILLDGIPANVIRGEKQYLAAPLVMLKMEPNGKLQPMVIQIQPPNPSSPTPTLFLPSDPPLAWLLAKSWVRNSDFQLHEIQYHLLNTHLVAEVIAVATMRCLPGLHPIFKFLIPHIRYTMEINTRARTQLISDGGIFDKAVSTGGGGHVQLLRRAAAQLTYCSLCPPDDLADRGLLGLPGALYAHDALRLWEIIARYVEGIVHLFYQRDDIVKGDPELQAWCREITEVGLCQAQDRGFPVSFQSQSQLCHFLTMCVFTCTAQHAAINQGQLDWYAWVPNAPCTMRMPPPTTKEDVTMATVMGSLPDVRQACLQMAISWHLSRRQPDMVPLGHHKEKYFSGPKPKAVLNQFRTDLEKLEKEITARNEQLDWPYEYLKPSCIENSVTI
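Purified human 12hLO (150 nM final) in 25 mM Hepes, 0.01% Triton X-100, pH 7.0 was preincubated 15 min at room temperature with compound. Then 40 uM arachidonic acid was added, 30 min. Hydroperoxide was read by Fe-XO absorbance ratio 573/405 nm.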
IL-1B inflam inh: qHTS for Inhibitors of Inflammasome Signaling: IL-1-beta AlphaLISA Primary Screen; 360,000 compounds, 4.7% hits; AID 743279, 2014; THP-1 LPS/ATP IL-1B secretion, AlphaLISA, 16 h; hits give low values; activity change, % at 57.5 µM; in the data active = activity change below about -50%; inconclusive = mostly about -30% to -49%
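Secreted IL-1B measured by AlphaLISA bead assay after 16 h compound exposure of THP-1 cells; compounds (final up to 57.5 uM) added 1 h before LPS (250 ng/mL) and ATP (1.25 mM) stimulation; lower signal means less secretion.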
Hits are given with their value; . = inactive; ? = inconclusive; / = no result given; [ ] = remark or other dose. This excerpt belongs to a sample that is enriched for hits. Unless noted, calls come from the whole dose curve; as a rule, active = well fitted curve in the direction sought with a large enough effect; inconclusive = small, poorly fitted or top-dose-only effect, or another doubt; inactive = no such curve, though single readings can be large; an effect the other way counts as inactive or inconclusive.

SMILES | HT1080NT lethal | HT1080 IDH1KD tx | DT40 TDP1 no CPT | DT40 TDP1 CPT | 12-LOX inh | IL-1B inflam inh
Cc1ccc(CN2CCN(Cc3ccncc3)CC2CCO)o1 (centres undefined) | . | . | ? | . | . | .
COc1cccc2ccn(CC(=O)NCc3ccccc3)c12 | / | / | / | / | . | /
COc1cccc(C2C3=C(N=c4s/c(=C\c5cccc(O)c5)c(=O)n42)c2ccccc2CC3)c1OC (centres undefined) | . | ? | ? | . | ? | -57
COc1ccc(C(NC(=O)/C=C/c2ccco2)c2ccc(OC)c(OC)c2)cc1 (centres undefined) | . | . | . | . | 45µM | .
CCOc1ccc(C(=O)N2CCC(c3nc(-c4ccc(S(=O)(=O)N5CCCC5)cc4)no3)CC2)cc1 | / | / | 23µM | 21µM | . | /
CN1CCC(N(C)C(=O)c2nn(-c3ccccc3)c(=O)c3ccccc23)CC1 | / | / | / | / | . | /
Cc1ccccc1C(=O)Nc1ccc2c(c1)nc(CN1CCC(C)CC1)n2C | / | / | / | / | . | /
Cc1ccc(Nc2cccccc2=O)cc1 | . | 29µM | ? | 21µM | . | .
CC(=O)N1c2ccc(S(=O)(=O)N3CCC(C(=O)Nc4cc(C)cc(C)c4)CC3)cc2CC1C (centres undefined) | . | . | ? | ? | . | .
CC(C)c1ncc(-c2ccccc2)[nH]1 | / | / | / | / | .[12.5 µM] | /
NC(c1csc(NC(=O)Nc2cccc(Cl)c2)n1)C1CCCCC1 (centres undefined) | 18µM | 18µM | ? | 18µM | ? | -96
COc1cc(Cl)ccc1C(=O)N1CCC(Oc2ccc(C(=O)N(C)C)cn2)CC1 | / | / | / | / | . | /
Cc1cc(NC(=O)c2ccccc2F)n(-c2nc3ccccc3[nH]2)n1 | ? | . | ? | ? | . | .
Cc1ccc(NC(=O)CN2CCCC2c2cccn2C)c(Br)c1 (centres undefined) | . | . | 15µM | ? | . | .
Cc1ccc2c(c1)C(c1ccccc1)=Nc1ccc(C)cc1C(c1ccccc1)=N2 | / | / | / | / | . | /
Cc1cc2oc(=O)cc(COC(=O)C3CCCO3)c2cc1C (centres undefined) | / | / | / | / | . | /
CCOC(=O)c1c(N)n(-c2cccc(OC)c2)c2nc3ccccc3nc12 | / | / | / | / | . | /
CCOC(=O)Cc1csc(NC(=O)c2ccc([N+](=O)[O-])cc2[N+](=O)[O-])n1 | . | . | . | . | ? | .
CCn1c(SCC(=O)Nc2ccnn2C2CCCC2)nnc1C1CC1 | / | / | / | / | . | /
N#CC1=C(N)SC(N)=C(C#N)C1c1cccc(O)c1 | . | . | ? | 23µM | 32µM | .
O=C(c1ccc(S(=O)(=O)NCc2ccco2)cc1)N1CCCC1 | . | . | . | . | . | .
N#CC1=C(N)Oc2cc(N)ccc2C1c1cccc(Br)c1 (centres undefined) | ? | ? | 1.5µM | 2.9µM | ? | .
COc1cc(/C=C/C(=O)OC(C)C(=O)Nc2ccc(Cl)cn2)ccc1OC(F)F (centres undefined) | . | . | . | . | . | -52
COc1cc2ccccc2cc1C(=O)OCC(=O)Nc1ccc(Br)cc1 | / | / | ? | 7.9µM | / | /
COCC(C)NC(=O)CSc1nc(-c2ccccc2)c(-c2ccccc2)o1 (centres undefined) | . | . | 8.2µM | 12µM | ? | .
SMILES | HT1080NT lethal | HT1080 IDH1KD tx | DT40 TDP1 no CPT | DT40 TDP1 CPT | 12-LOX inh | IL-1B inflam inh
Cc1ccc(/C(O)=C2\C(=O)C(=O)N(c3nnc(C)s3)C2c2ccc(C)cc2)cc1 (centres undefined) | / | / | / | / | . | /
COC(=O)C1=C(C(=O)OC)[C@@H]2N(C)c3ccc(OC)cc3[C@@]23C[C@@H](C(=O)OC)N(C(=O)c2cc(C)oc2C)C3=N1 | . | . | ? | 23µM | / | .
O=C(NC[C@H]1O[C@H](Cc2cc(-c3ccccc3)on2)CC[C@@H]1O)c1ccncc1 | / | / | / | / | . | /
CC(C)(C)n1ncc2c(=O)n(Cc3ccc(Cl)cc3Cl)cnc21 | . | . | 14.6µM | 16.4µM | . | ?
Cc1ccnc(Sc2ccc([N+](=O)[O-])cc2[N+](=O)[O-])n1 | ? | ? | 0.58µM | 0.73µM | . | -104
Cc1cccc(CC(CC(=O)O)C(=O)O)c1 (centres undefined) | / | / | / | / | . | /
COc1ccc(C2Cn3cnc(C(=O)N4CCC(C(=O)NC(C)C)CC4)c3CO2)cc1 (centres undefined) | / | / | / | / | . | /
Cn1ccnc1-c1nccn1CC(CO)Cc1ccsc1 (centres undefined) | / | / | / | / | . | /
O=C1C=C(N2CCOCC2)c2ccccc2C1=O | 6.5µM | 4.6µM | 2.3µM | 2.6µM | . | -103
COc1cccc(-c2nn(C)c3sc(C(=O)NCc4ccco4)cc23)c1 | . | ? | . | 21µM | ? | -56
CC(c1c(F)cccc1F)n1cnc2c1c(=O)n(C)c(=O)n2C (centres undefined) | / | / | / | / | . | /
C#CCCOC(=O)N1C2=NC(C(=O)OC)=C(C(=O)OC)[C@@H]3N(Cc4ccccc4)c4ccccc4[C@]23C[C@H]1C(=O)OC | . | ? | ? | 16µM | / | .
CCc1cc2c(=O)c(-c3nc4ccccc4[nH]3)coc2c(CN2CCCCC2C)c1O (centres undefined) | . | ? | 10µM | ? | . | .
CCOc1ccc(CNC(=O)CC(C)S(=O)(=O)c2ccc3c(c2)NC(=O)CO3)cc1OC (centres undefined) | / | / | / | / | . | /
N=c1c2c(ncn1CCN1CCOCC1)Oc1cc(O)ccc1C2c1ccccc1 (centres undefined) | ? | . | ? | . | . | -75
O=CNNC(=S)Nc1cc(Cl)ccc1Cl | / | / | / | / | . | /
CCOC(=O)[C@]12CCC=C1N(Cc1ccc(Cl)cc1Cl)C(=O)[C@H](CC(=O)NCc1ccccc1)C2 | ? | ? | 23.1µM | ? | . | -63.5
COc1ccc(NCc2cccn2-c2nnc(N3CCC(C)CC3)s2)c(OC)c1 | / | / | 16.4µM | ? | . | /
O=C(Nc1nnc(-c2cccs2)o1)c1cccc(F)c1 | . | ? | 7.3µM | 4.6µM | . | .
Cn1c2c(c3cc(F)ccc31)CN(C(=O)Nc1ccc(F)c(Cl)c1)CC2 | / | / | / | / | . | /
